Laboratory results as given in PubChem BioAssay (NCATS).
Results filed as inconclusive are left out. Active and inactive are the calls of the source. Calls come from the whole dose curve; as a rule, active = well fitted curve in the direction sought with a large enough effect in the signal ratio, with a control signal flat (not every such curve was filed as active); inconclusive = small, poorly fitted or top-dose-only effect, or effect the other way, or a change in a side signal; inactive = no such curve, though single readings can be large or run the other way; the % refers to the signal ratio.

The molecules below were run against Peroxisome proliferator-activated receptor gamma (Homo sapiens) (UniProt P37231) (assay: qHTS assay for small molecule agonists of peroxisome proliferator-activated receptor gamma signaling (AID 588536)). Settings: HEK293 PPARg-UAS-bla, beta-lactamase ratio, 16 h, percent of rosiglitazone response, DMSO as zero; series mostly up to 76.7 µM; activation: at the top concentration.
Peroxisome proliferator-activated receptor gamma (Homo sapiens), sequence (P37231 whole entry, looked up): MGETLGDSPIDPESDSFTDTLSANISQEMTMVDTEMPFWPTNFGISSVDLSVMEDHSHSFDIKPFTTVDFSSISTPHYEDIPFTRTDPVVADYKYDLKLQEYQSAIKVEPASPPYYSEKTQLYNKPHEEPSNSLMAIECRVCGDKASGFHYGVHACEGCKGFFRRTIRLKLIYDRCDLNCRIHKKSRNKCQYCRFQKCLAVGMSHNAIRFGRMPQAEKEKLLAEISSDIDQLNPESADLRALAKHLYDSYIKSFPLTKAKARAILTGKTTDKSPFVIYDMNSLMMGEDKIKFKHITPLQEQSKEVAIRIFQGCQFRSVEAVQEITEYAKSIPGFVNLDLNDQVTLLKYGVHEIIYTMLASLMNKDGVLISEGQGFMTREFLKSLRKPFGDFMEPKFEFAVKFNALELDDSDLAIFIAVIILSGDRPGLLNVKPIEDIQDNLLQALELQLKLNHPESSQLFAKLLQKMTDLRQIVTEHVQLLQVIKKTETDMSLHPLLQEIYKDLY
From the text: NIH Chemical Genomics Center [NCGC] U.S. Environmental Protection Agency [EPA] National Institutes of Environmental Health Sciences [NIEHS] National Toxicology Program [NTP] NCGC Assay Overview The Peroxisome proliferator-activated receptors (PPARs) are lipid-activated transcription factors of the nuclear receptor superfamily with three distinct subtypes namely PPAR alpha, PPAR delta (also called PPAR beta) and PPAR gamma. All these subtypes heterodimerizes with Retinoid X receptor (RXR) and these heterodimers regulate transcription of various genes. PPAR-gamma (glitazone receptor) agonists have been used in the treatment of type 2 diabetes and dyslipidaemia. It is involved in the regulation of glucose and lipid metabolism. PPAR-gamma activates certain genes like Paraoxonase 1 which is responsible for hydrolyzing organophosphates. PPAR-gamma agonists may also be therapeutically important in the treatment of coronary artery disease, obesity and cancer and atherosclerosis.
NCGC Assay Protocol Summary Using a beta-lactamase reporter-gene under control of Peroxisome Proliferator-Activated-gamma (PPAR-gamma) response element, a cell-based assay [GeneBLAzer PPAR-gamma-UAS-bla assay developed by Invitrogen] was used to measure PPAR-gamma ligands signaling. GeneBLAzer PPAR-gamma-UAS-bla-HEK293 cells were used with assay medium containing 1% charcoal/dextran treated FBS. The assay was performed in clear bottom black Greiner 1536-well plates. Rosiglitazone was used in the screen as the positive control. Library compounds were measured for their ability to stimulate the reporter gene activity. Compounds were screened in a titration series in 1536-well format. The fluorescence intensity (405 nm excitation, 460/530 nm emission) was measured using an EnVision plate reader. Data was normalized relative to Rosiglitazone control (2 uM, 100%), and DMSO only wells (basal, 0%). Concentration-response titration points for each compound were fitted to the Hill equation yielding concentrations of half-maximal stimulation (EC50) and maximal response (efficacy) values. qHTS protocol for PPAR-gamma beta-lactamase assay in agonist mode [Step] [Parameter] [Value] [Description] 1. Reagent; 6 uL; 3000 cells/well 2. Incubation; 37 C for 6 - 6.5 hrs 3. Compounds; 23 nL; 0.59 nM to 92 uM 4. Controls (Rosiglitazone); 23 nL, - One column with dose response, start 19 uM, 1:3 dilutions in duplicates - Final concentrations of 2 uM and 0.5 uM in two columns 5. Incubation; 37 C for 16 hrs 6. Detection reagent; 1 uL of CCF4-dye 7. Incubation; RT for 2 hrs 8. Detection; Fluorescence; Envision plate reader

SMILES	activation	outcome
NNC(N)=S	-2.48% (inactive)	
ClCCBr	0.841% (inactive)	
CC(C)CC(C)N (stereo not given)	-0.842% (inactive)	
CCN(CC)N=O	2.18% (inactive)	
Nc1cc(Cl)cc(C(=O)O)c1Cl	11.8% (inactive)	
O=Cc1ccc(Cl)cc1Cl	-0.895% (inactive)	
Cc1ccc(N)cc1C	2.74% (inactive)	
Cc1ccc([N+](=O)[O-])cc1	4.02% (inactive)	
CCCCOC(=O)c1ccccc1N	-2.86% (inactive)	
CC(C)(C)OOC(=O)c1ccccc1		inactive
FC(Cl)(Cl)Cl	0.806% (inactive)	
ClC(Cl)Br	4.45% (inactive)	
ClCCCCl	0.0902% (inactive)	
O=S(=O)(Cl)c1ccccc1		inactive
Cl/C=C/CCl	1.26% (inactive)	
N#CC(Cl)(Cl)Cl	1.75% (inactive)	
CC(C)Br	0.873% (inactive)	
CCOP(=S)(OCC)Oc1nc(Cl)c(Cl)cc1Cl	4.6% (inactive)	
Nc1ccc(Oc2ccc(N)cc2)cc1		inactive
O=[N+]([O-])c1ccc2c3c(cccc13)CC2		inactive

SMILES	activation	outcome
Oc1c(Cl)c(Cl)cc(Cl)c1Cl	-9.02% (inactive)	
CCCC[N+](=O)[O-]	-1.3% (inactive)	
Oc1cccc(Cl)c1	5.29% (inactive)	
c1ccoc1	-2.47% (inactive)	
CCOC(=O)CBr	-2.73% (inactive)	
CCN(CC)CCO	-0.127% (inactive)	
O=C(O)CCl	1.1% (inactive)	
Clc1ccc(Cl)c(Cl)c1		inactive
Cc1cc(-c2cc(C)c(N)c(C)c2)cc(C)c1N	2.06% (inactive)	
NC1CCC(CC2CCC(N)CC2)CC1 (stereo not given)		inactive
CC(=O)CCC(C)=O	-0.583% (inactive)	
Nc1ccc([N+](=O)[O-])cc1[N+](=O)[O-]	-4.52% (inactive)	
CCOC(=O)C1OC1(C)c1ccccc1 (stereo not given)	3.2% (inactive)	
ClCc1ccccn1		inactive
COP(=S)(OC)SCn1nnc2ccccc2c1=O		inactive
CCN(N=O)C(N)=O	2.37% (inactive)	
CCC/C=N/O	0.986% (inactive)	
CC(C)[C@]12CC(=O)[C@H](C)[C@H]1C2		inactive
c1ccc2c(c1)CCNC2	2.12% (inactive)	
CC[N+](=O)[O-]	-0.95% (inactive)	
